Experimental data as given in PubChem BioAssay (NCATS).
Records with an inconclusive call do not appear. Entries that show only a call come without a potency. Active and inactive are the calls of the source. The call rests on the fitted dose curve; in most records, active means well fitted inhibition curve with a large enough effect; inconclusive means small, poorly fitted or top-dose-only effect; inactive means no such curve, though single readings can be large or run the other way.

molecular target: Retinaldehyde dehydrogenase 3 (Homo sapiens) (UniProt P47895); assay: qHTS for Inhibitors of the Aldehyde Dehydrogenase Family (ALDH1A3) Validation screen (AID 2061312); settings: ALDH1A3 enzyme inhibition qHTS validation, fluorescence; series mostly up to 84.7 µM; further: nearly all actives have a fitted effect of over 45% in size

| Structure (SMILES) | Potency |
| --- | --- |
| COc1cccc(-n2nc(C(=O)O)cc2-c2ccc(C3CCCCC3)c(Cl)c2)c1 | inactive |
| COc1ccc(C#Cc2ccc(C(=O)N3CCC[C@@H](CO)C3)cc2)cc1 | inactive |
| CC1=C(C(=O)Nc2cc(Cl)ccc2Cl)C(c2ccco2)C2=C(CCCC2=O)N1 (stereo not drawn) | inactive |
| O=C1CC2(CCCC2)[C@H](O)C(=O)N1CCCCN1CCN(c2ncccn2)CC1 | inactive |
| CC(C)(F)C[C@@H](N[C@@H](c1ccc(-c2ccc(S(C)(=O)=O)cc2)cc1)C(F)(F)F)C(=O)NC1(C#N)CC1 | inactive |
| CC(=O)NC1=NN(C(C)=O)C(C)(c2ccccc2)S1 (stereo not drawn) | inactive |
| O=[N+]([O-])c1cn2c(n1)OC[C@@H](OCc1ccc(-c3ccc(OC(F)(F)F)cc3)nc1)C2 | inactive |
| COc1c(C)cnc(Cn2cc(C#CCC(C)(C)O)c3c(Cl)nc(N)nc32)c1C | inactive |
| COc1ccccc1N1CCN(CC[C@@](C)(C(=O)C2CCCCC2)c2ccccc2)CC1 | inactive |
| CC(C)(C)c1ccc(CNC(=S)NCc2ccc(NS(C)(=O)=O)c(F)c2)cc1 | inactive |
| O=C(Nc1cc(-c2ccccc2)nn1-c1ccccc1F)c1ccc([N+](=O)[O-])cc1 | inactive |
| N#CC(c1ccnc(OCc2ccc(CN3CCOCC3)cc2)n1)c1nc2ccccc2s1 (stereo not drawn) | inactive |
| O=C(NCc1cccc(O)c1)c1cc2cc(F)ccc2[nH]1 | inactive |
| CC(C)(C)c1cc(Br)cc([C@H](CC(=O)O)NC(=O)CNC(=O)c2cc(O)cc(NC3=NCC(O)CN3)c2)c1 (stereo partly drawn) | inactive |
| COc1cc(Br)c(S(=O)(=O)Nc2ccc(Cl)c(O[C@@H]3CCN(C)C3)c2)cc1OC | inactive |
| Cc1onc(-c2ccccc2)c1C(=O)N1CCN(c2ccc([N+](=O)[O-])cc2Cl)CC1 | inactive |
| O=C(Nc1ccccc1Br)NC1CCN(c2ccc(C(F)(F)F)cn2)C1 (stereo not drawn) | inactive |
| Cc1ccccc1CN1CCn2c1nc1c(c2=O)CN(Cc2ccccc2)CC1 | inactive |
| CC(C)c1ccccc1OC(=O)NCCc1ccc2ccccc2c1 | inactive |
| COC(=O)c1ccc2c(c1)nc(NC(=O)c1ccccc1)n2CCCc1ccccc1 | inactive |

| Structure (SMILES) | Potency |
| --- | --- |
| CCOC(CN1CCN(CC(C)C(=O)c2ccccc2)CC1)c1ccccc1 (stereo not drawn) | inactive |
| O=C1NC(=O)C(c2cn3c4c(cccc24)CCC3)C1c1c[nH]c2ccccc12 (stereo not drawn) | inactive |
| CCCCc1c(-c2ccc(OC)cc2)[nH]c2nccnc12 | inactive |
| CCOc1ccc(NC(=S)N2CCC(C(O)(c3ccccc3)c3ccccc3)CC2)cc1 | inactive |
| CC1(C)Oc2ncnc(N)c2N=C1c1ccc(C23CCC(CC(=O)O)(CC2)CC3)cc1 | inactive |
| CC1(C)[C@H]2C[C@H](C/C=C\CCCC(=O)O)[C@@H](NC(=O)c3csc4ccc(O)cc34)[C@@H]1C2 | inactive |
| O=c1cc(OCc2ccc(F)cc2)ccn1-c1ccc(OCCN2CCCC2)cc1 | inactive |
| COc1cccc(CN(C(=O)CC(C)(C)C)C2CC(C(=O)N3CCNCC3)N(Cc3ccc4c(c3)OCO4)C2)c1 (stereo not drawn) | inactive |
| O=C(Nc1ccccc1)N1CCN(c2nc(-c3ccccc3)ns2)CC1 | inactive |
| CS(=O)(=O)NCC1CCC(Nc2nc3c(s2)CCSc2ccccc2-3)CC1 (stereo not drawn) | inactive |
| CCNC(=O)[C@H]1O[C@H](n2cnc3c(NCC(c4ccccc4)c4ccccc4)nc(C(=O)NCCNC(=O)NC4CCN(c5ccccn5)CC4)nc32)[C@H](O)[C@@H]1O | inactive |
| Cc1cc(-c2nc(-c3ccc(OC(F)(F)F)cc3)no2)nn1Cc1ccnc(N2CCN(C3CC3)CC2)c1 | inactive |
| CN(C)c1nc(NC2CCC(NCCc3ccc(Br)cc3OC(F)(F)F)CC2)nc2ccccc12 (stereo not drawn) | inactive |
| Cc1nc(C#Cc2ccnc(Cl)c2)c(C)n1-c1ccc(F)cc1 | inactive |
| COc1ccc(CCc2nc3cc(-c4c(C)noc4C)ccc3n2C[C@H](C)N2CCOCC2)cc1Cl | inactive |
| Cc1ccccc1NC(=O)Nc1ccc(CN2C(=O)N([C@@H](CC(C)C)C(=O)N[C@@H](CC(=O)O)c3ccccc3)C(=O)C2(C)C)cc1 | inactive |
| CC(C)(C)c1ccc(S(=O)(=O)NCc2ccc(C(=O)Nc3cccnc3)cc2)cc1 | inactive |
| CCOC(=O)c1sc(NC(=O)[C@H](C(C)C)n2c(=O)[nH]c3ccccc3c2=O)nc1C | inactive |
| Cn1ncnc1COc1nn2c(-c3cc(F)ccc3F)nnc2cc1C(C)(C)C | inactive |

molecular target: Retinaldehyde dehydrogenase 3 (Homo sapiens) (UniProt P47895); assay: qHTS for Inhibitors of the Aldehyde Dehydrogenase Family (ALDH1A3) Primary screen (AID 2061315); settings: ALDH inhibition qHTS; series mostly up to 56 µM

| Structure (SMILES) | Potency |
| --- | --- |
| COc1cccc(-n2nc(C(=O)O)cc2-c2ccc(C3CCCCC3)c(Cl)c2)c1 | inactive |
| COc1ccc(C#Cc2ccc(C(=O)N3CCC[C@@H](CO)C3)cc2)cc1 | inactive |
| CC1=C(C(=O)Nc2cc(Cl)ccc2Cl)C(c2ccco2)C2=C(CCCC2=O)N1 (stereo not drawn) | inactive |
| O=C1CC2(CCCC2)[C@H](O)C(=O)N1CCCCN1CCN(c2ncccn2)CC1 | inactive |
| CC(C)(F)C[C@@H](N[C@@H](c1ccc(-c2ccc(S(C)(=O)=O)cc2)cc1)C(F)(F)F)C(=O)NC1(C#N)CC1 | inactive |
| CC(=O)NC1=NN(C(C)=O)C(C)(c2ccccc2)S1 (stereo not drawn) | inactive |
| O=[N+]([O-])c1cn2c(n1)OC[C@@H](OCc1ccc(-c3ccc(OC(F)(F)F)cc3)nc1)C2 | inactive |
| COc1c(C)cnc(Cn2cc(C#CCC(C)(C)O)c3c(Cl)nc(N)nc32)c1C | inactive |
| COc1ccccc1N1CCN(CC[C@@](C)(C(=O)C2CCCCC2)c2ccccc2)CC1 | inactive |
| CC(C)(C)c1ccc(CNC(=S)NCc2ccc(NS(C)(=O)=O)c(F)c2)cc1 | inactive |
| O=C(Nc1cc(-c2ccccc2)nn1-c1ccccc1F)c1ccc([N+](=O)[O-])cc1 | inactive |
| N#CC(c1ccnc(OCc2ccc(CN3CCOCC3)cc2)n1)c1nc2ccccc2s1 (stereo not drawn) | inactive |
| O=C(NCc1cccc(O)c1)c1cc2cc(F)ccc2[nH]1 | inactive |
| CC(C)(C)c1cc(Br)cc([C@H](CC(=O)O)NC(=O)CNC(=O)c2cc(O)cc(NC3=NCC(O)CN3)c2)c1 (stereo partly drawn) | inactive |
| COc1cc(Br)c(S(=O)(=O)Nc2ccc(Cl)c(O[C@@H]3CCN(C)C3)c2)cc1OC | inactive |
| Cc1onc(-c2ccccc2)c1C(=O)N1CCN(c2ccc([N+](=O)[O-])cc2Cl)CC1 | inactive |
| O=C(Nc1ccccc1Br)NC1CCN(c2ccc(C(F)(F)F)cn2)C1 (stereo not drawn) | inactive |
| Cc1ccccc1CN1CCn2c1nc1c(c2=O)CN(Cc2ccccc2)CC1 | inactive |
| CC(C)c1ccccc1OC(=O)NCCc1ccc2ccccc2c1 | inactive |
| COC(=O)c1ccc2c(c1)nc(NC(=O)c1ccccc1)n2CCCc1ccccc1 | inactive |

| Structure (SMILES) | Potency |
| --- | --- |
| CCOC(CN1CCN(CC(C)C(=O)c2ccccc2)CC1)c1ccccc1 (stereo not drawn) | inactive |
| O=C1NC(=O)C(c2cn3c4c(cccc24)CCC3)C1c1c[nH]c2ccccc12 (stereo not drawn) | inactive |
| CCCCc1c(-c2ccc(OC)cc2)[nH]c2nccnc12 | inactive |
| CCOc1ccc(NC(=S)N2CCC(C(O)(c3ccccc3)c3ccccc3)CC2)cc1 | inactive |
| CC1(C)Oc2ncnc(N)c2N=C1c1ccc(C23CCC(CC(=O)O)(CC2)CC3)cc1 | inactive |
| CC1(C)[C@H]2C[C@H](C/C=C\CCCC(=O)O)[C@@H](NC(=O)c3csc4ccc(O)cc34)[C@@H]1C2 | inactive |
| O=c1cc(OCc2ccc(F)cc2)ccn1-c1ccc(OCCN2CCCC2)cc1 | inactive |
| COc1cccc(CN(C(=O)CC(C)(C)C)C2CC(C(=O)N3CCNCC3)N(Cc3ccc4c(c3)OCO4)C2)c1 (stereo not drawn) | inactive |
| O=C(Nc1ccccc1)N1CCN(c2nc(-c3ccccc3)ns2)CC1 | inactive |
| CS(=O)(=O)NCC1CCC(Nc2nc3c(s2)CCSc2ccccc2-3)CC1 (stereo not drawn) | inactive |
| CCNC(=O)[C@H]1O[C@H](n2cnc3c(NCC(c4ccccc4)c4ccccc4)nc(C(=O)NCCNC(=O)NC4CCN(c5ccccn5)CC4)nc32)[C@H](O)[C@@H]1O | inactive |
| Cc1cc(-c2nc(-c3ccc(OC(F)(F)F)cc3)no2)nn1Cc1ccnc(N2CCN(C3CC3)CC2)c1 | inactive |
| CN(C)c1nc(NC2CCC(NCCc3ccc(Br)cc3OC(F)(F)F)CC2)nc2ccccc12 (stereo not drawn) | inactive |
| Cc1nc(C#Cc2ccnc(Cl)c2)c(C)n1-c1ccc(F)cc1 | inactive |
| COc1ccc(CCc2nc3cc(-c4c(C)noc4C)ccc3n2C[C@H](C)N2CCOCC2)cc1Cl | inactive |
| Cc1ccccc1NC(=O)Nc1ccc(CN2C(=O)N([C@@H](CC(C)C)C(=O)N[C@@H](CC(=O)O)c3ccccc3)C(=O)C2(C)C)cc1 | inactive |
| CC(C)(C)c1ccc(S(=O)(=O)NCc2ccc(C(=O)Nc3cccnc3)cc2)cc1 | inactive |
| CCOC(=O)c1sc(NC(=O)[C@H](C(C)C)n2c(=O)[nH]c3ccccc3c2=O)nc1C | inactive |
| Cn1ncnc1COc1nn2c(-c3cc(F)ccc3F)nnc2cc1C(C)(C)C | inactive |
